Bioassay records (PubChem BioAssay)
697 NFkB inh: lowers PMA/ionomycin-induced NF-kB signal in 697 B cells; 330,000 compounds, 0.33% hits; AID 435022; 697 B-cell NF-kB luciferase reporter, 16 h; inhibition, % at 4 µM; in the data active = inhibition above about 35%
aSyn UTR inh: 5' untranslated region of α-synuclein, MLPCN primary screen. alpha-synuclein 5'UTR reporter, inhibitor activity. inhibition, % (tested at 7.5 µM). 300,000 compounds, 0.82% hits. AID 1813; in the data active = inhibition above about 60%; inconclusive = no clear call, values can overlap the other calls;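 note: H4 neuroglioblastoma cells stably carrying SNCA 5'UTR luciferase fusion; 0% = DMSO wells and 100% = positive control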
ANO1 activ: activators or potentiators of mouse TMEM16A chloride channel | Q8BHY3 | HEK293 TMEM16A/YFP-H148Q/I152L, iodide quench fluorescence; hits give low values | B-score at 10 µM | 340,000 compounds, 0.3% hits | AID 623877;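 active = fluorescence-ratio B-score plate-corrected deviation score at least 3 library SD below zero, with starting fluorescence score within 5 deviations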;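 note: channel opened by trigger with iodide after compound preincubation; score built on the fluorescence ratio of max minus min over baseline; more negative score means more quench and so TMEM16A activation or potentiation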
Jurkat NFkB inh: lowers PMA/ionomycin-induced NF-kB signal in Jurkat cells; inhibition, % at 4 µM; 330,000 compounds, 0.53% hits; PMA/ionomycin-induced NF-kB luciferase reporter, luminescence; AID 435003; in the data active = inhibition above about 50%
KLF5 inhibitor: suppresses KLF5 promoter-driven expression; inhibition, % at 5 µM; DLD-1 KLF5 promoter-luciferase reporter, luminescence; 290,000 compounds, 0.23% hits; AID 1700;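 active = inhibition above a per-plate limit of that plate's mean compound inhibition plus 3 SD, cut at about 60% in these data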;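 note: 0% = DMSO wells and 100% = LY294002 at 200 µM; higher means less KLF5 promoter-driven luciferase light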
ANO1 block: blocks the mouse calcium-activated chloride channel TMEM16A. AID 588511. HEK293 TMEM16A/YFP iodide influx fluorescence, ionomycin. normalized B-score (activity score, 25-100; higher = stronger inhibition) at 10 µM. 310,000 compounds, 1.2% hits;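 active = ratio plate-corrected score three or more library SD toward inhibition, starting fluorescence score within five deviations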;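 note: score derived from kinetic fluorescence span divided by baseline fluorescence per well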
KLF5 confirm: KLF5 inhibition, confirmation assay; shares compounds with KLF5 inhibitor; DLD-1 KLF5 promoter firefly luciferase reporter, luminescence; inhibition, % at 4 µM; 610 compounds, 79% hits;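 active = inhibition above a set limit taken from the earlier primary screen, cut at about 63% in these data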;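 note: 0% = DMSO wells and 100% = LY294002 at 200 µM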
IEC-6 tox trip: kills rat IEC-6 cells in KLF5 counter-screen; shares compounds with KLF5 inhibitor; IEC-6 rat intestinal cells, viability luminescence; inhibition, % at 4 µM; 610 compounds, 56% hits; in the data active = inhibition above about 23%;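 note: cells exposed to compounds for 48 hours before viability read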
Jurkat NFkB conf: inhibitors of the PMA/ionomycin-induced NF-kB reporter in Jurkat cells, retest. AID 435020. inhibition, % at 4 µM. shares compounds with Jurkat NFkB inh. Jurkat NF-kB luciferase, 16 h. 2,700 compounds, 27% hits;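 active = inhibition reaching about 45% at 4 µM in either replicate, limit read from the data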;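 note: plate controls were PMA/ionomycin stimulated DMSO wells for no effect and unstimulated DMSO wells for full effect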
An asterisk follows results filed as active; i = inactive; ? = inconclusive; / = not tested or not shown. Sampled rows, rich in hits. Any-hit rate of the full collection: about 2.5%.

SMILES	697 NFkB inh	aSyn UTR inh	ANO1 activ	Jurkat NFkB inh	KLF5 inhibitor	ANO1 block	KLF5 confirm	IEC-6 tox trip	Jurkat NFkB conf
COC(=O)c1ccc2nc(Nc3nc4ccc(F)cc4s3)sc2c1	/	75.1*	i	/	94.5*	i	101.2*	16.4	/
O=C(NCCC(=O)N1CCN(c2ccccn2)CC1)c1ccc(Cl)cc1	15.5	/	i	9.6	/	/	/	/	/
CCCc1nc2c(=O)n(C)c(=O)nc-2n(C)n1	/	/	i	/	71.9*	/	111.9*	48.6*	/
O=C(N/N=C(\c1ccccc1)c1cccnc1)c1cccc(F)c1	-10.2	80.4*	i	52.4*	67.7*	i	84.4*	75.2*	54.9*
O=C(Nc1ccc(N2CCCCC2)cc1)c1ccccn1	20.7	113.8*	i	66.7*	103.9*	i	100.3*	11.9	68.9*
Nc1ccc(-c2nc3cc([N+](=O)[O-])ccc3o2)cc1	-172.0	-145.6	i	-179.6	-200.9	i	/	/	-114.5
Cn1ncc2c(=O)[nH]c(N)nc21	/	/	i	/	/	/	/	/	/
Cc1cccc2c(C(=O)N3CCN(c4ccccc4)CC3)cc(-c3ccncc3)nc12	7.7	94.1*	i	60.1*	64.0*	i	71.1*	46.4*	-3.0
Cc1cccc(NC(=O)CN2C(=O)S/C(=C\c3ccc(-c4cccc(C(=O)O)c4C)o3)C2=O)c1	12.4	14.9	i	-10.3	-18.4	i	/	/	/
O=[N+]([O-])c1cc(S(=O)(=O)N2CCCC2)ccc1O	3.0	12.4	i	4.9	6.4	i	/	/	/
COc1ccc(NC(=O)C2CCN(Cc3cnn(-c4ccccc4)c3-n3cccc3)CC2)cc1OC	13.7	18.8	i	11.2	-3.3	i	/	/	/
COC(=O)c1[nH]c2c(c1C)C(=O)CC(c1cccc(OC)c1)C2 (stereo unspecified)	-54.4	41.3	i	62.5*	78.2*	i	89.0*	63.9*	55.5*
COc1ccc(S(=O)(=O)NCc2ccccn2)cc1NC(=O)c1ccccc1F	9.7	51.9	i	49.9	63.8*	i	80.8*	53.3*	/
CCN(CC)c1ccc(NC(=O)c2cc(OC)cc(OC)c2)c(C)c1	-27.7	-22.6	i	60.1*	75.2*	i	79.2*	59.6*	43.1
Cc1ccc(S(=O)(=O)NCC(=O)OCC(=O)N(C)C2CCCCC2)cc1	18.8	/	i	-1.0	/	/	/	/	/
CCCCS(=O)(=O)/C=C\C=C/S(=O)(=O)CCCC	-130.6	-8.6	i	90.3*	103.2*	i	91.8*	100.5*	62.8*
CCOc1cccc(/C=N/NC(=S)Nc2ccccc2[N+](=O)[O-])c1O	-118.2	-50.3	i	26.8	26.7	i	/	/	/
CCOCCOC(=O)c1[nH]c2c(c1C)C(=O)CC(c1ccccc1)C2 (stereo unspecified)	-53.1	40.8	i	60.3*	77.6*	i	87.0*	65.9*	51.4*
C=CCn1c2ccccc2c(=O)c2cc(C#CC3(O)CCCCC3)ccc21	-231.1	-169.6	i	-276.5	-120.6	i	/	/	-89.1
CC(C)(C)c1ccc(C(=O)O/N=C(\N)c2ccccc2)cc1	0.2	53.3	i	71.3*	71.3*	i	65.8*	7.0	84.8*
S=C(c1ccc(-c2ccc(Cl)cc2)o1)N1CCCCC1	-181.5	-149.9	i	-171.5	-165.1	i	/	/	-102.2
CCCCCC1C(C(=O)OCC)C(=O)NC1(C(=O)OCC)C(=O)OCC (stereo unspecified)	/	/	i	/	/	/	/	/	/
O=C(Nc1nnc(-c2ccc(F)cc2)o1)c1cccc([N+](=O)[O-])c1	1.9	56.0	i	8.2	71.8*	i	27.0	17.2	/
Cc1ccccc1N=CC1=C(O)c2ccccc2C1=O	-103.2	-138.4	i	-115.3	-24.5	i	/	/	/
